CBX7 inh = inhibitors of human CBX7 binding to H3K27me3 peptide | O95931 | AlphaScreen His6-CBX7 / biotin-H3K27me3 peptide binding; stronger effect = lower value | normalised signal (fraction of DMSO) (concentration not given with the values) | hit rate 1.1% among 66,000 | AID 1224903; in the data active = normalised signal below about 0.5
Target sequence (O95931 whole entry, looked up): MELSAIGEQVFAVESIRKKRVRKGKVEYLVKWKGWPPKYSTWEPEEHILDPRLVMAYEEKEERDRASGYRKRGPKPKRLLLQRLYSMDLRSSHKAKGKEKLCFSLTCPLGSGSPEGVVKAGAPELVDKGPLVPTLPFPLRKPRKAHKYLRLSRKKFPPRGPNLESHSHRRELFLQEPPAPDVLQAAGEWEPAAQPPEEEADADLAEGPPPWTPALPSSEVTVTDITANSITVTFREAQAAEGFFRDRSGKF
Large screens that a line does not name were inactive; ! = not active in a repeat. The full list was thinned out, with hits kept by preference.

COC(=O)c1c[nH]n2c(NC3CCC(C)CC3)c(-c3cccc(F)c3)nc12 (stereo unspecified)	CBX7 inh 0.33
CCN(Cc1ccccc1)S(=O)(=O)c1ccc(C(=O)Nc2nnc(-c3ccc(OC)cc3)o2)cc1	none
CCOc1ccc2nc(N3CCC(C(=O)NC4CC4)CC3)sc2c1	none
NC(=O)c1oc2ccccc2c1NC(=O)c1ccc(S(=O)(=O)N2CCCCC2)cc1	none
CCOc1ccc(NC2c3ccccc3C(=O)N2Cc2ccccc2Cl)cc1 (stereo unspecified)	none
COc1ccc(-c2nc(CSCC(=O)NCc3ccc(F)cc3)c(C)o2)cc1OC	none
CCCN1CCN(C(=O)c2cn(CC)c(=O)c3cc(OC)c(OC)cc23)CC1	none
CCn1c(C(=O)N2CCC(C(=O)N3CCN(c4cccc(C)c4)C(C)C3)CC2)cc2sccc21 (stereo unspecified)	CBX7 inh 0.44
CCc1cc(-c2n[nH]c(C)c2Oc2ccccc2)c(O)cc1O	CBX7 inh 0.408
N#Cc1nc(COc2ccc(Cl)cc2)oc1NCCCn1ccnc1	none
CCOCCCNC(=O)C1CCCN(c2nc3ccccc3o2)C1 (stereo unspecified)	none
CCOC(=O)c1cc(-c2ccccc2)n(CCC(=O)NC2CCC(C)CC2)c1C (stereo unspecified)	none
COC(=O)c1c(NC(=O)c2cccc(Br)c2)sc2c1CCC(C)C2 (stereo unspecified)	none
FC(F)(F)c1cc(-c2cccs2)nc(-n2cncn2)n1	none
CC(=O)N1CCc2cc(S(=O)(=O)NCCC(=O)NC(C)c3ccccc3)ccc21 (stereo unspecified)	none
Cc1nc(N)sc1-c1csc(Nc2ccc(Cl)cc2)n1	CBX7 inh 0.38
O=C1CC(c2nc3ccccc3n2Cc2ccc(Cl)cc2)CN1c1ccccc1F (stereo unspecified)	none
Cc1cccc(Nc2nc(-c3sc(N)nc3C)cs2)c1	CBX7 inh 0.48
O=C(Nc1ccc(-c2noc(Cc3ccc(Cl)cc3)n2)cc1)c1cccs1	none
CN(Cc1ccccc1)c1oc(COc2ccccc2F)nc1C#N	CBX7 inh 0.417
Oc1ccc(-c2[nH]c(-c3cccc(Cl)c3)nc2-c2ccccc2)cc1	CBX7 inh 0.412
Cc1nc2c(C(=O)NC3CC3)c[nH]n2c(=O)c1Cc1ccccc1F	none
O=C(Nc1ccc(Cl)c(-c2nc3cc(Cl)ccc3o2)c1)c1ccccc1F	none
Cc1cccc(OCc2nc(C#N)c(NCCN(C)C)o2)c1	none
COc1ccc(CNc2cc(C)nc3c(-c4ccc(OC)c(OC)c4)c(C)nn23)cc1	none
CCCCOCC(O)CN1CCN(C(C)=O)CC1 (stereo unspecified)	none
CCOC(=O)c1cnc2ccc(OCC)cc2c1N1CCCC1	none
CCCN(CCC)S(=O)(=O)c1ccc(C(=O)Nc2nnc(-c3ccc(Cl)s3)o2)cc1	none
Cc1nc(NC(=O)c2ccccc2)sc1-c1csc(Nc2ncccn2)n1	none
Cc1ccc(Nc2c(-c3c(F)cccc3Cl)nc3cccc(C)n23)cc1	none
COc1ccc(-c2csc(Nc3ccc(N)cc3)n2)cc1	CBX7 inh 0.41
O=C(NCC1CCCO1)c1ccc2c(c1)N(Cc1c(F)cccc1Cl)C(=O)CS2 (stereo unspecified)	none
CCC(C)Nc1nc(C)nc2sc(C)c(C)c12 (stereo unspecified)	none
COc1ccc(OC)c(NC(=O)c2c(NCc3cccs3)sc3c2CCCCC3)c1	CBX7 inh 0.427
CN(C)c1ccc2nnc(-c3ccc(Br)cc3)n2n1	none
COc1ccc(-c2cn(-c3ccc(Cl)cc3)c(SCC(=O)Nc3ccc(F)cc3)n2)cc1OC	CBX7 inh 0.45
CCc1ccc(-c2nc(CSCC(=O)NC3CCCCCC3)c(C)o2)cc1	CBX7 inh 0.4
Cc1ccc(S(=O)(=O)Nc2ccccc2C(=O)Nc2nc(-c3ccccc3)cs2)cc1	none
C=CCNC(=O)c1ccc2c(c1)NC(=O)c1ccccc1N2	none
Cc1oc(-c2cccc(Cl)c2)nc1CN1CCC(C(=O)NC(C)c2ccc3c(c2)OCCO3)CC1 (stereo unspecified)	none
CN(c1ccccc1)S(=O)(=O)c1ccc(C(=O)Nc2nnc(-c3cccs3)o2)cc1	none
CCCCCCc1c(O)nc(SCCN2CCOCC2)n(-c2ccccc2)c1=O	none
CCCCN(C)S(=O)(=O)c1ccc(C(=O)Nc2nnc(-c3ccccc3Cl)o2)cc1	none
Cc1ccc2nc(-c3ccccc3)c(NC(=O)c3ccc(Cl)cc3)n2c1	none
CC(NC(=O)c1ccccc1)c1nc2ccccc2n1C (stereo unspecified)	none
COc1ccc2cc(CCNC(=O)COc3ccc(Cl)cc3)c(=O)[nH]c2c1	none
COc1ccccc1-c1cc2nc(C)c(CCC(=O)Nc3ccc(CN4CCCC4)cc3)c(C)n2n1	none
COc1ccc(CCNc2oc(COc3cccc(C)c3)nc2C#N)cc1OC	CBX7 inh 0.46
CCOC(=O)c1cnc2ccc(C)cc2c1Nc1ccc(N2CCCCC2)cc1	CBX7 inh 0.28
Cc1nnc(NC(=O)c2ccc(S(=O)(=O)N3CCCC(C)C3)cc2)o1 (stereo unspecified)	none
CC1=Nc2cc(C(=O)NC(C)C)ccc2Sc2ccc(Cl)cc21	none
COc1ccc(Cl)cc1NC(=O)c1c(NCc2sccc2C)sc2c1CCCC2	CBX7 inh 0.388
Oc1ccc(-c2nc(-c3ccc(-c4ccccc4)cc3)c(-c3ccc(-c4ccccc4)cc3)[nH]2)cc1	none
Cc1cccc(OCC(=O)Nc2cc(-c3nc4cc(C)ccc4o3)ccc2Cl)c1	none
Cc1c(C(=O)N(C)Cc2ccccc2)oc2ccc(S(=O)(=O)N3CCCCC3)cc12	none
CCc1ccc2oc(-c3ccc(NC(=O)c4ncn[nH]4)cc3)nc2c1	CBX7 inh 0
Cc1cccc(Nc2nc(-c3c(C)nc4ccccn34)cs2)c1	none
COc1ccc(NC(=O)CCN(CCO)Cc2ccccc2)cc1	none
COc1ccccc1-c1nnc(NC(=O)c2ccc(S(=O)(=O)N3CCCC3)cc2)o1	none
COc1cc2c(=O)c(S(=O)(=O)c3ccccc3)cn(CC(=O)Nc3ccc(F)cc3)c2cc1OC	none
COc1ccc2nc(NC(=O)C3CCCN(S(=O)(=O)c4cccc5cccnc45)C3)sc2c1 (stereo unspecified)	none
Cc1ccccc1C(=O)Nc1sc2c(c1C(=O)N1CCCC1)CCCCC2	none
COc1ccccc1NC(=O)CCc1c(C)nc2ncnn2c1C	none
CC(NS(=O)(=O)c1cccc2cccnc12)c1ccccc1 (stereo unspecified)	none
Cc1ccc2nc(NC(=O)C3CCCN(S(=O)(=O)c4cccs4)C3)sc2c1 (stereo unspecified)	none
CCCC(=O)NC(c1ccccc1)c1cc(Cl)c2cccnc2c1O (stereo unspecified)	none
Cc1nc2cc(C(=O)NC3CCCC(C)C3C)ccc2n1-c1ccc(Br)cc1 (stereo unspecified)	none
CCOc1ccc(NC(=O)c2csc3c2CCCCC3)cc1	none
COc1ccc(-c2nc(-c3ccccc3)c(-c3cccs3)[nH]2)cc1O	none
CCN1C(=O)c2ccccc2Sc2ccc(C(=O)NCc3ccccc3Cl)cc21	none
COc1ccc(-c2csc(Nc3cccc(C(C)=O)c3)n2)cc1OC	none
O=C1c2[nH]nc(-c3ccccc3)c2C(c2ccccc2)N1c1ccccc1 (stereo unspecified)	none
COc1ccc(-c2noc(CN(C)S(=O)(=O)c3ccc(C)cc3)n2)cc1OC	none
Cc1ccc(NC(=O)c2cc3c(CO)cnc(C)c3oc2=O)c(Cl)c1	none
COCCCNC(=O)c1cc2c(s1)-c1c(C)cccc1OC2	none
COc1ccc(Nc2oc(COc3ccccc3F)nc2C#N)cc1	none
Cc1cccc(Nc2nc3nonc3nc2Nc2ccccc2)c1C	none
Cc1cccc(-c2nc(CN3CCCC(C(=O)NC4CCC(C)CC4)C3)c(C)o2)c1 (stereo unspecified)	none
NC(=O)c1oc2ccccc2c1NC(=O)c1ccc(S(=O)(=O)N2CCCc3ccccc32)cc1	none
COc1ccccc1C(=O)Nc1nc2ccccc2n1CCOc1ccccc1	none

Compound activity as filed in PubChem BioAssay.
